A selection: hits, their analogues and other compounds. The true share with any hit is near 2.6%.
TAG inh: inhibitors of triacylglycerol accumulation | inhibition, % at 12.5 µM | 0.66% of 230,000 active | H9c2 cells, Nile Red lipid (TAG) fluorescence; cells loaded with 200 µM oleic acid;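 active = pattern-corrected inhibition of lipid staining of at least 50% with the nuclear-stain viability signal not falling by more than 50%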;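 also: 0% = DMSO wells and 100% = triacsin C control wells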
Jurkat NFkB inh: inhibitors of the PMA/ionomycin-induced NF-kB reporter in Jurkat cells. PMA/ionomycin-induced NF-kB luciferase reporter, luminescence. inhibition, % at 4 µM. 0.53% of 330,000 active. AID 435003; in the data active = inhibition above about 50%
COUP-TFII inh: inhibitors of human COUP-TFII (NR2F2). HEK293T NGFI-A luciferase reporter, luminescence. inhibition, % at 8.6 µM. AID 686940. 0.7% of 370,000 active. P24468;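 active = inhibition above a per-plate cutoff, mean inhibition of test wells between control levels plus 3 SD, cut at about 38% in these data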;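 also: cells cotransfected with COUP-TFII expression vector driving the NGFI-A reporter; 0% = median of COUP-TF2 test wells and 100% = reporter-only cells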
Target sequence (P24468 whole entry, looked up): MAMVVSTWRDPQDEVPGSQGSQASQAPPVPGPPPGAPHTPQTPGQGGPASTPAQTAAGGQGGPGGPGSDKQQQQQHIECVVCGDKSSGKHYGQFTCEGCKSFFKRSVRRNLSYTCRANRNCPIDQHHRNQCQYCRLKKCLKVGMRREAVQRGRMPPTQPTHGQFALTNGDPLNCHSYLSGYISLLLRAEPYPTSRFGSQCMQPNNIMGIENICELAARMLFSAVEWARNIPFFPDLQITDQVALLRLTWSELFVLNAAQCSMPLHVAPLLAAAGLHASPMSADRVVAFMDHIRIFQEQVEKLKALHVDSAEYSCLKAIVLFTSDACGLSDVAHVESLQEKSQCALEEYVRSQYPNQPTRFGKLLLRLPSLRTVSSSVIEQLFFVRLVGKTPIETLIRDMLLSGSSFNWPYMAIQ
Gli-Sufu block: antagonists of Gli-Sufu signaling; Sufu-KO-LIGHT fibroblasts, Gli luciferase reporter luminescence; inhibition, % at 5 µM; 0.74% of 340,000 active;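 active = inhibition above about 55%, limit read from the data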;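 also: 0% = DMSO-treated cells and 100% = wells with medium but no cells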
697 NFkB inh: inhibitors of the PMA/ionomycin-induced NF-kB reporter in 697 B cells. 697 B-cell NF-kB luciferase reporter, 16 h. inhibition, % at 4 µM. 0.33% of 330,000 active. AID 435022; in the data active = inhibition above about 35%
H9c2 protect: protects H9c2 cardiomyocytes from peroxide injury; protection from H2O2 cell death, % at 20 µM; 0.63% of 360,000 active; H2O2 injury protection, ATPLite, 2 h;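 active = compounds giving at least 50% protection of heart cells from peroxide-induced death in the single-dose screen, raw or plate-pattern-corrected value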;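 also: 0% = DMSO wells with peroxide and 100% = DMSO wells without peroxide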
VP16 Luc counter: inhibits VP16 reporter, flagging COUP-TFII antagonist hits. shares compounds with COUP-TFII inh. HEK293 Gal4-VP16 luciferase reporter, luminescence. inhibition, % at 8.5 µM. 25% of 2,500 active; in the data active = inhibition above about 13%
COUP-TFII conf: COUP-TFII (NR2F2) inhibition, confirmation assay | 45% of 2,500 active | shares compounds with COUP-TFII inh | HEK293 NGFI-A luciferase reporter, luminescence | inhibition, % at 8.5 µM;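 active = mean inhibition over three repeats above a set limit taken from the earlier primary screen, cut at about 38% in these data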;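 also: 100% = cells given the luciferase reporter alone without the COUP-TF2 vector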
* = called active by the depositor.

How did CC(C)(C)c1cc(C(=O)NN)n(Cc2ccc(F)cc2)n1 do in these assays?
TAG inh: -6.1; Jurkat NFkB inh: -14.8; COUP-TFII inh: -4.0; Gli-Sufu block: 5.0; 697 NFkB inh: -3.8; H9c2 protect: 7.2

How did COc1ccc2c(c1)/C(=C\c1cccc(/C=C3/C(=O)Nc4ccc(OC)cc43)n1)C(=O)N2 do in these assays?
TAG inh: 96.1; COUP-TFII inh: 69.8*; Gli-Sufu block: 7.6; H9c2 protect: 0.9; VP16 Luc counter: 75.1*; COUP-TFII conf: 95.3*

What do the screens show for `COc1cc(NC(=O)c2cccs2)c(C(=O)OCC(=O)c2cc(C)n(-c3ccccc3)c2C)cc1OC`?
Jurkat NFkB inh: 35.3; COUP-TFII inh: 64.6*; Gli-Sufu block: 12.1; 697 NFkB inh: 9.5; H9c2 protect: -2.4; VP16 Luc counter: 18.2*; COUP-TFII conf: 36.7

How did COc1ccc(C=NNc2nc3ccccc3s2)cc1 do in these assays?
TAG inh: 1.9; COUP-TFII inh: -39.4; Gli-Sufu block: -101.4; H9c2 protect: -21.6

How did COC(=O)[C@]12C[C@H](CC(=O)NCC34CC5CC(CC(C5)C3)C4)C(=O)N(CCC3=CCCCC3)C1=C[C@H](C1CCCC1)O[C@@H]2C do in these assays?
COUP-TFII inh: 3.7

How did O=C(CSc1nnc(-c2cccnc2)s1)Nc1ccnc2ccccc12 do in these assays?
Jurkat NFkB inh: 38.6; COUP-TFII inh: 65.3*; Gli-Sufu block: 13.2; 697 NFkB inh: 4.7; H9c2 protect: -12.7; VP16 Luc counter: 7.0; COUP-TFII conf: 62.4*

How did CN(CCCC(=O)Nc1ccncc1)S(=O)(=O)c1ccc(Cl)cc1 do in these assays?
TAG inh: -26.4; Jurkat NFkB inh: 30.3; COUP-TFII inh: 52.3*; Gli-Sufu block: 35.9; 697 NFkB inh: 2.2; H9c2 protect: -34.4; VP16 Luc counter: 3.6; COUP-TFII conf: 30.2

What do the screens show for `CC(C)(C)OC(=O)NC1CCN(c2nc(-c3ccc(Br)cc3)cs2)CC1`?
COUP-TFII inh: 38.6*; VP16 Luc counter: 0.1; COUP-TFII conf: -3.7

What do the screens show for `O=S(=O)(c1ccc(Cl)cc1)N1CCCc2ccccc21`?
TAG inh: -22.2; Jurkat NFkB inh: 2.7; COUP-TFII inh: 8.4; Gli-Sufu block: 5.2; 697 NFkB inh: 12.5; H9c2 protect: -6.4

Results for CC(C)c1[nH]nc2c1C(c1ccc(F)cc1)N(Cc1ccccc1)C2=O (stereo not drawn) ?
COUP-TFII inh: 15.3

What do the screens show for `C=CCn1c(Cc2cccs2)nnc1SCC(=O)Nc1cccc2ccccc12`?
COUP-TFII inh: 5.6

How did CC(=O)OC[C@]1(OC(C)=O)C[C@@]23CC[C@H]4[C@@](C)(CCC[C@@]4(C)C(=O)O)[C@@H]2CC[C@@H]1C3 do in these assays?
TAG inh: -1.3; Jurkat NFkB inh: 7.2; COUP-TFII inh: 11.3; Gli-Sufu block: 2.2; 697 NFkB inh: 10.9; H9c2 protect: 4.3

How did CCN(c1ccccc1)S(=O)(=O)c1cc(C(=O)Nc2ccc(F)c(F)c2)ccc1F do in these assays?
Jurkat NFkB inh: 5.6; COUP-TFII inh: 44.3*; Gli-Sufu block: 4.9; 697 NFkB inh: -19.5; H9c2 protect: -20.8; VP16 Luc counter: -9.0; COUP-TFII conf: 28.2

How did Clc1ccc(CN2CCN(N=Cc3ccncc3)CC2)cc1 do in these assays?
COUP-TFII inh: 49.7*; VP16 Luc counter: 12.7; COUP-TFII conf: 34.7

Results for O=C(NC1CCCCN(Cc2cccc(C(F)(F)F)c2)C1=O)c1ccc(F)cc1 (stereo not drawn) ?
COUP-TFII inh: 24.4

How did Cc1nn(-c2ccccc2)c2sc(C(=O)NCC3CCCO3)cc12 (stereo not drawn) do in these assays?
COUP-TFII inh: 19.9

Results for Cc1cccc(C(=O)O/N=C(\N)c2ccccn2)c1 ?
Jurkat NFkB inh: -31.8; COUP-TFII inh: 47.4*; Gli-Sufu block: -5.8; 697 NFkB inh: -105.8; H9c2 protect: -18.2; VP16 Luc counter: -172.8; COUP-TFII conf: -110.8

What do the screens show for `CCOC(=O)c1cc2c(C)n(-c3ccc(C)cc3)c(C)c2ccc1=O`?
Jurkat NFkB inh: 10.5; COUP-TFII inh: 40.9*; Gli-Sufu block: -30.6; 697 NFkB inh: -23.5; H9c2 protect: -22.4; VP16 Luc counter: -137.2; COUP-TFII conf: -19.3

Results for CN1OC[C@@H]2CN(C(=O)c3ccc([N+](=O)[O-])cc3)[C@H](c3ccccc3Br)C[C@@H]21 ?
COUP-TFII inh: -0.4

What do the screens show for `COc1ccc(CCNc2ccc(N3C(=O)CC(C)C3=O)cc2[N+](=O)[O-])cc1OC` (stereo not drawn)?
TAG inh: -7.5; Jurkat NFkB inh: -0.1; COUP-TFII inh: 55.4*; Gli-Sufu block: -29.4; 697 NFkB inh: -51.0; H9c2 protect: -17.4; VP16 Luc counter: -4.7; COUP-TFII conf: 24.1

What do the screens show for `Fc1ccc(CC2CCN(c3ncnc4sccc34)CC2)cc1`?
COUP-TFII inh: 73.9*; VP16 Luc counter: 0.3; COUP-TFII conf: 53.5*

What do the screens show for `S=C(NCc1ccccc1)Nc1cccc2cnccc12`?
Jurkat NFkB inh: 18.5; COUP-TFII inh: 57.3*; Gli-Sufu block: 64.5*; 697 NFkB inh: -14.7; H9c2 protect: -23.7; VP16 Luc counter: 10.7; COUP-TFII conf: 36.0

Results for CCCCN(c1ccccc1)c1ncnc(N)c1[N+](=O)[O-] ?
Jurkat NFkB inh: 19.0; COUP-TFII inh: 51.6*; Gli-Sufu block: -16.0; 697 NFkB inh: 13.7; H9c2 protect: 2.0; VP16 Luc counter: 14.7*; COUP-TFII conf: 30.7

What do the screens show for `CCOc1ccc(OCC(=O)Nc2cccc(S(=O)(=O)NC3=NCCC3)c2)cc1`?
TAG inh: 5.3; COUP-TFII inh: -12.9; Gli-Sufu block: 5.1; H9c2 protect: -22.9

How did O=C(O)CSc1nnc2c(n1)[nH]c1ccccc12 do in these assays?
TAG inh: 0.2; Jurkat NFkB inh: -38.6; COUP-TFII inh: -1.3; Gli-Sufu block: 4.0; 697 NFkB inh: -22.3; H9c2 protect: 7.4

What do the screens show for `CCN(CC(=O)Nc1c(F)cccc1F)C(=O)CCCc1nc2ccccc2c(=O)[nH]1`?
TAG inh: 13.5; Jurkat NFkB inh: -11.0; COUP-TFII inh: -27.9; Gli-Sufu block: -1.7; 697 NFkB inh: 22.7; H9c2 protect: 26.4

Results for CC(C)=CC([C@]12C[C@H](CO)N[C@@H]1Nc1ccccc12)S(=O)(=O)c1ccccc1 (stereo partly drawn) ?
COUP-TFII inh: 20.7

How did CS(=O)(=O)N(CCC#N)Cc1ccc(/C=C2\C(=O)Nc3ccccc32)o1 do in these assays?
TAG inh: -9.3; Jurkat NFkB inh: 2.4; COUP-TFII inh: 37.5*; Gli-Sufu block: 3.6; 697 NFkB inh: 1.5; H9c2 protect: 4.3; VP16 Luc counter: -3.5; COUP-TFII conf: 21.1
